# Compound activity from PubChem BioAssay.
# FMDV inh – High Throughput Screening for Foot and Mouth Disease Virus Antivirals; FMDV antiviral cell-based qHTS; Potency, µM (highest dose often 57.9 µM), for the others: at the top dose activity change, negative = inhibition, usual class: inhibitors; 410,000 compounds, 1.2% hits; calls by dose curve; tested in HEK293T cells; further: read-out not given here; potency means the concentration at half of the fitted maximal effect; nearly all actives have a fitted effect of over 45% in size
# HCMV antiviral – qHTS Assay for inhibitors of the human cytomegalovirus (HCMV) | HFF cells, HCMV-luciferase reporter, 72 h; active compounds read low | activity change, negative = inhibition, % at 57.5 µM | 410,000 compounds, 4.5% hits; in the data active means activity change below about -60%; inconclusive means no clear call, values can overlap the other calls; inactive means above about -39%
#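 Two compound doses tested in HFFs infected with HCMV-luciferase, MOI 1 PFU/cell, 72 h at 37C. Lysate luminescence read with OneGlo; data normalized against buffer-only and 10uM Salinomycin inhibitor controls.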
# Giardia FBPA inh – qHTS Assay for Inhibitors of Fructose-1,6-bisphosphate Aldolase from Giardia Lamblia; 290,000 compounds, 0.71% hits; Potency, µM (titrated, usually from 59.6 µM), for the others: at the highest dose activity, negative = inhibition, actives largely listed as inhibitors; purified Giardia FBPA; further: potency means the concentration at half of the fitted maximal effect; nearly all actives have a fitted effect of over 55% in size
# Target sequence (A8B2U2 whole entry, looked up): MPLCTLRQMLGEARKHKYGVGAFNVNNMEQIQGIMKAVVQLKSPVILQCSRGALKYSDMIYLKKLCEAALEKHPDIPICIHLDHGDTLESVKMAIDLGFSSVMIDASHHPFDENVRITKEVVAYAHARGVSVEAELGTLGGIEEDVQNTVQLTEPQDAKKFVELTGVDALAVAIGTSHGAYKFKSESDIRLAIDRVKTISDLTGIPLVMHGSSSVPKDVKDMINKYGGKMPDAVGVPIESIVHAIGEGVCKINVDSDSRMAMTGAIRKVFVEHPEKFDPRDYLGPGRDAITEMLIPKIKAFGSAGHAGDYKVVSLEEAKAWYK
#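 40 nM FBPA preincubated 10 min at RT with compound (up to 57.5 uM final), then substrate plus GAPDH/TPI/NAD/arsenate coupling and diaphorase/resazurin added. Fluorescence read after 20 min at RT, 525/598 nm.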
# LASV entry inh – qHTS for Inhibitors of binding or entry into cells for Lassa Virus; Lassa virus pseudotype entry inhibition, cell reporter; Potency, µM (top dose mostly 37.9 µM), for the others: at the highest dose activity change, negative = inhibition, usual class: inhibitors; 300,000 compounds, 1.2% hits; calls by dose curve; tested in HEK293 cells; further: potency means the concentration at half of the fitted maximal effect; nearly all actives have a fitted effect of over 50% in size
# MARV entry inh – qHTS for inhibitors of binding or entry into cells for Marburg Virus. Marburg virus pseudotyped entry inhibition, cell reporter. Potency, µM (series often up to 37.8 µM), for the others: at the highest dose activity change, negative = inhibition, actives largely listed as inhibitors. 300,000 compounds, 1.8% hits. AID 540276, 2011; calls by dose curve; tested in HEK293 cells; further: potency means the concentration at half of the fitted maximal effect
# HCV inhibitor – qHTS Assay for Inhibitors of Hepatitis C Virus (HCV); Huh7.5.1 HCVcc-Cre infection, luciferase reporter, 44 h; Potency, µM (doses to about 41.8 µM), inactives show at the top dose activity change, negative = inhibition, usual class: inhibitors; 340,000 compounds, 3.4% hits; further: potency means the concentration at half of the fitted maximal effect
#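 Whole-lifecycle infectious HCVcc-Cre system; cells 1,000/well, compound then virus (~0.5 moi) added 4 h after plating, 44 h culture. Luciferase read 15 sec following 15 min substrate incubation, room temp.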
# Active calls of the source: *; ? = inconclusive; . = no result given; ! = not confirmed by another sample; [ ] = dose if it differs, or a comment. Rows were chosen to be rich in hits. Some 8.3% of all compounds tested hit in one or more screens of this group. Unless noted, the call rests on the fitted dose curve; in most records, active means well fitted curve in the direction sought with a large enough effect; inconclusive means small, poorly fitted or top-dose-only effect, or another doubt; inactive means no such curve, though single readings can be large; an effect the other way counts as inactive or inconclusive. On the % scale 0 is the no-effect control and ±100 the full control effect.
SMILES,FMDV inh,HCMV antiviral,Giardia FBPA inh,LASV entry inh,MARV entry inh,HCV inhibitor
C(=N\n1c2ccccc2c2ccccc21)/c1ccccc1,-18%,19,2%,-4%,12%,?
c1csc(-c2nc3c4ccccc4c4ccccc4c3[nH]2)c1,-30%,-21,-16%,-28%,?,13µM*
CN1CCN(C2=Cc3ccc(Cl)cc3Sc3ccc(F)cc32)CC1,-1%,22,-3%,?,7.9µM*,?
COc1ccc(N(CC(=O)Nc2ccc(OC)cc2OC)S(=O)(=O)c2ccccc2)cc1,-3%,-65*,-9%,?,?,?
Cc1ccc(-c2cnn3c(N4CCOCC4)cc(C)nc23)cc1,-17%,-22,13%,.,.,?
C[C@@H]1CC[C@H]2C(=O)O[C@@H](Cc3ccccc3)CN2[C@H]1c1ccc(Br)cc1,.,.,.,.,7%[14.2 µM],.
Cc1cccc(NC(=O)CSc2nc3ccccc3nc2N2CCC(C)CC2)c1,-13%,-88*,.,?,1.1µM*,.
COc1cc2c(cc1NC(=O)COc1ccccc1OC)oc1ccccc12,2%,-21,2%,1%,-25%,?
Cc1ccc2nc(-c3sc4nc(C)cc(C)c4c3N)[nH]c2c1,4%,249,-8%,13µM*,?,19%
CCOc1ccc(N(CC(=O)NCc2cccs2)S(=O)(=O)c2c(C)noc2C)cc1,8%,-60*,1%,.,5%,-17%
CCOc1ccc2nc(N3C(=O)/C(=C/c4ccccc4)NC3=S)sc2c1,27%,67,-18%,13µM*,?,?
C[C@@H](O)[C@H]1C(=O)N2C(C(=O)O)=C(SCCN=CN)C[C@H]12,.,.,.,4%,21%,.
COC(=O)[C@@H]1C[C@H]2CC[C@H](O)C[C@H]2N1Cc1c(F)cccc1Cl,.,.,-2%,.,.,.
COc1ccc(NC(=O)C(C2CC2)n2c(=O)c(-c3cc4ccccc4[nH]3)nc3ccccc32)cc1 (centres undefined),-19%,-97*,.,.,.,.
COc1ccccc1NC(=O)Cn1nnc(C(=O)NCc2ccc3c(c2)OCO3)c1N,-15%,-69*!,12%,-3%[46.1 µM],15%[46.1 µM],-24%
CCN(CC)C(=O)c1cccc(-c2csc(C(C)(O)c3cccc(OC)c3)n2)c1 (centres undefined),35µM*,-78*,.,.,.,.
Cc1nn(C(C)C(=O)Nc2ccccc2Cl)c(=O)c2nn(-c3ccccc3)c(C)c12 (centres undefined),24%,-62*,.,?,?,-2%
O=C(Nc1ccc(Br)cc1)c1cccc(S(=O)(=O)Nc2cnc3ccccc3c2)c1,-22%,-24,15%,?,2.8µM*,?
CCN1C(=O)[C@H]2[C@H]3[C@H](O)[C@H](O)C/C(=N/OCC(C)C)[C@@H]3CC[C@@H]2C1=O,.,.,-2%[12.9 µM],.,.,.
CCOc1ccccc1CNC(=O)c1cccn1-c1nnc(N2CCCC2)s1,24%,0,.,-18%[46.1 µM],.,.
Cc1cccc(C(=O)NC2(C(F)(F)F)N=C(c3ccccc3)N(C3CCCCC3)C2=O)c1 (centres undefined),-28%,4,.,4%[46.1 µM],0%[46.1 µM],.
Cc1ccc2c(c1)C(=O)[C@@]1(O)CCN(c3ccccc3)C1=N2,-5%,.,5%,.,.,.
COc1cc(OC)c(OC)cc1CN1CCOc2ccc(CN3CCN(C(C)=O)CC3)cc2C1,-30%,.,.,.,.,.
O=C(C=Cc1ccccc1O)c1ccccc1O,?,20,.,-14%[46.1 µM],?,?
COc1ccc(-c2noc(CC(=O)Nc3cc(OC)ccc3OC)n2)cc1,-22%,-27,.,-5%[46.1 µM],.,.
Cc1c(C(=O)N2CCCC(c3ccccc3)C2)sc2ncnc(NCCc3ccccn3)c12 (centres undefined),-12%,.,.,.,.,.
C[C@]12CC[C@H]3[C@@H](CC[C@]4(O)C[C@@H](O)CC[C@]34C=O)[C@@]1(O)CC[C@@H]2C1=CC(=O)OC1,?,-99*,.,.,.,0.56µM*
Cc1cccc(CNc2ccnc(-c3ccccc3Cl)n2)c1,-4%,.,-4%,.,.,.
